Screens as filed in PubChem BioAssay.
HTR2A ag – mouse HTR2A agonism via beta-arrestin recruitment | P35363 | CHO-K1 mHTR2A beta-arrestin complementation, luminescence; percent of 30 µM serotonin response | activation, % at 7.6 µM | hit rate 0.66% among 360,000;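 active means activation above a run cutoff, the mean activation of all tested compounds plus 3 SD, cut at about 14% in these data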;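 further: 0% = plate median of compound wells and 100% = 30 µM serotonin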
B2AR ag – agonists of human beta-2 adrenergic receptor inducing internalization; Am2.2-beta2AR cells, FAP receptor internalization, flow cytometry; response, % (test concentration not listed); hit rate 0.43% among 340,000; P07550; AID 504454;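 active means response above a set limit, near 3 SD of response in nonfluorescent compounds, cut at about 42% in these data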
ABHD5 PLIN5 PPI – ABHD5-PLIN5 protein interaction inhibition | Q00G26+Q8WTS1 | Split G. princeps luciferase complementation, luminescence, 4 h | inhibition, % at 4 µM | hit rate 0.78% among 360,000;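 active means inhibition above the mean inhibition across every tested compound plus 3 SD, cut at about 22% in these data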;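 further: 0% = DMSO only wells and the 100% control is not disclosed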
NTR1 ag – NTR1 (human) agonism. P30989. NTR1-U2OS beta-arrestin-GFP spot imaging, agonist mode. activation, % at 20 µM. hit rate 0.17% among 330,000. AID 493036;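 active means activation at or above 40% of the spot to cytoplasm intensity ratio, with at least 20 cells analyzed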;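 further: 0% = DMSO without peptide and 100% = 100 nM NTR1 peptide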
Target sequence (P30989 whole entry, looked up): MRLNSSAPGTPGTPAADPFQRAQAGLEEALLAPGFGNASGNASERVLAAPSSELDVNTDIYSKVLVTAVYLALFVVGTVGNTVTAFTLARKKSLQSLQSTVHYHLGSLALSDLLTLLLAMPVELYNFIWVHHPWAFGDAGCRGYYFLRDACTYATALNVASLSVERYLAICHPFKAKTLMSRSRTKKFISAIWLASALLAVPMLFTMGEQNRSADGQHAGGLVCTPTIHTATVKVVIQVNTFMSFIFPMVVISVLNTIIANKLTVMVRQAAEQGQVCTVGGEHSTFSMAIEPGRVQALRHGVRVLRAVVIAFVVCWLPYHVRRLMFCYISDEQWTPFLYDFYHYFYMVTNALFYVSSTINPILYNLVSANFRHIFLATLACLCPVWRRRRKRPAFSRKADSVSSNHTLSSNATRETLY
Exocytosis inh – lytic granule exocytosis inhibition | TALL-104 LAMP-1 surface exposure, flow cytometry; cells stimulated with thapsigargin and PMA | inhibition, % at 10 µM | hit rate 0.66% among 360,000;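 active means inhibition above about 55%, limit read from the data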
OPRM1 ag – activates human mu opioid receptor in HTR2A counterscreen. hit rate 5.3% among 2,300. shares compounds with HTR2A ag. U2OS OPRM1 beta-arrestin PathHunter, luminescence; DMSO 0%, DAMGO 9.3 µM 100%. activation, % at 9.3 µM;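 active means mean activation above the mean of DMSO-only wells plus 3 SD, cut at about 0.5% in these data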
HTR2A ag conf – confirmation of mouse HTR2A serotonin receptor agonists | shares compounds with HTR2A ag | CHO-K1 PathHunter beta-arrestin recruitment, luminescence; DMSO 0%, 30 µM serotonin 100% | activation, % at 7.6 µM | hit rate 19% among 2,300 | AID 624381;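 active means mean activation across triplicates above the hit threshold derived in the original primary screen, cut at about 15% in these data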
An asterisk follows results filed as active; x = no result given. This is a sample that favours compounds with a hit; in the whole collection about 2.3% have one here.

SMILES	HTR2A ag	B2AR ag	ABHD5 PLIN5 PPI	NTR1 ag	Exocytosis inh	OPRM1 ag	HTR2A ag conf
OC(COCc1ccc(Cl)cc1)CN1CCN(c2ccccn2)CC1 (configuration not stated)	18*	-6	6	2	4	-1	99*
Cn1c(NCC(O)c2ccccc2)nc2c1c(=O)n(Cc1ccc(Cl)cc1)c(=O)n2C (configuration not stated)	0	5	-4	3	-8	x	x
Clc1ccccc1OCCN1CCC(Cc2ccccc2)CC1	-9	7	18	3	14	x	x
Cc1c(C(=O)OCC(=O)c2c(N)n(CC(C)C)c(=O)n(C)c2=O)oc2ccccc12	18*	6	0	2	-1	0	-1
COc1cc2c(cc1OC)CN(Cc1ccccc1)CC2	-4	14	1	-1	-2	x	x
COc1cc(/C=N/NC(=O)c2ccc(N)cc2)ccc1OC(=O)c1cccc(C)c1	13	2	2	11	10	x	x
O=C(NC1CCCCNC1=O)c1ccco1 (configuration not stated)	-4	-13	8	0	6	x	x
C=CCn1c(SCC(=O)c2ccc(Cl)cc2)nnc1-c1ccc2c(c1)OCO2	32*	2	-11	2	-2	0	1
Fc1ccc(F)c(CN2CCN(c3ncccn3)CC2)c1	44*	-12	1	1	3	-1	101*
O=C(O)CCC(=O)N1CCN(c2nc3ccccc3s2)CC1	45*	6	-12	0	1	0	12
COC(=O)c1ccc(CNC(=O)C23CC4CC(CC(C4)C2)C3)cc1	8	4	6	0	-3	x	x
Cc1ccc(S(=O)(=O)c2nc(-c3ccc(F)cc3)oc2SCC(=O)NCC2CCCO2)cc1 (configuration not stated)	15*	-1	-1	-3	-5	-1	-3
O=C(CC1SC(=O)N(c2ccccc2)C1=O)Nc1ccccc1 (configuration not stated)	-4	5	-12	2	19	x	x
Nc1nc2c(ncn2[C@@H]2O[C@H](CNCc3cnc(N4CCOCC4)nc3)[C@@H](O)[C@H]2O)c(=O)[nH]1	-2	x	-2	x	-1	x	x
CC(C)Oc1ccc(S(=O)(=O)N2CCOCC2)cc1NC(=O)CC1OC(=O)c2ccccc21 (configuration not stated)	16*	-1	-1	1	-6	0	0
CN1CCc2c(sc(NC(=O)Cc3ccccc3)c2C#N)C1	18*	3	-3	-4	4	0	69*
S=c1[nH]nc(C2CCCCC2)n1Cc1ccccc1	15*	-4	-8	0	14	0	-2
CC1CCN(c2ncnc3nc[nH]c23)CC1	25*	1	-2	2	-6	0	1
CCOC1=C2[C@@H](CN(S(=O)(=O)c3ccc(C)cc3)[C@H]2c2ccccc2Cl)[C@H]2C(=O)N(C)C(=O)[C@H]2C1	-7	x	-3	x	-1	x	x
C=CCn1c(CNC(=O)c2cccs2)nnc1SCC(=O)c1ccc(Br)cc1	1	-1	3	28	-1	x	x
CC1CN(CC(=O)NCc2ccccc2)CC(C)O1 (configuration not stated)	15*	0	9	0	-2	0	1
CCc1ccc(Nc2nc(N3CCOCC3)nc(N3CCOCC3)n2)cc1	1	11	-4	1	-3	x	x
CCCc1nc2ccccc2c(=O)n1CC(=O)c1ccc(F)cc1	1	-8	-9	0	-6	x	x
COc1ccccc1NC(=S)N(CCc1c(C)[nH]c2ccccc12)Cc1cccs1	16*	7	-5	-1	9	-1	-5
O=C(O)C1CC=CCC1C(=O)NCCc1cccc(Cl)c1 (configuration not stated)	24*	5	0	1	-1	0	-1
SMILES	HTR2A ag	B2AR ag	ABHD5 PLIN5 PPI	NTR1 ag	Exocytosis inh	OPRM1 ag	HTR2A ag conf
CC1(C(=O)Nc2ccc3c(c2)OCCO3)CCC(=O)N1C1CCN(Cc2ccccc2)CC1 (configuration not stated)	0	x	0	x	2	x	x
CCOc1ccc(-c2nc(CSCC(=O)N3CCN(C(=O)c4ccco4)CC3)c(C)o2)cc1	-3	-8	-3	-2	2	x	x
Cn1ncc([N+](=O)[O-])c1C(=O)Nc1ccccc1C#N	16*	x	3	x	8	-1	-4
Cc1noc(C)c1CSCC(=O)N(C)CC(=O)Nc1ccccc1Cl	14*	0	1	0	-1	-1	-2
BrC(=C\c1ccccc1)/C=N/N1CCN(Cc2ccccc2)CC1	20*	2	-2	2	-5	-1	-3
Clc1ccc(Sc2cc(N3CCOCC3)nc(-c3ccccc3)n2)cc1	7	-2	1	8	-1	x	x
CN(CC(=O)Nc1ccccc1Cl)C(=O)CN1C(=O)NC(c2ccccc2)(c2ccccc2)C1=O	1	-1	5	-2	4	x	x
O=C(CN1C(=O)NC(Cc2ccccc2)C1=O)Nc1ccccc1OC(F)F (configuration not stated)	18*	-4	-4	-1	-2	0	0
Cc1cccc(C)c1NC(=O)N1CCN(c2nc3ccccc3s2)CC1	39*	-1	1	-2	2	0	0
CCCCS(=O)(=O)/C=C\C1C2C=CC(C2)C1S(=O)(=O)CCCC (configuration not stated)	-3	-2	-2	-1	-1	x	x
Cc1ccc(/C=C2\C(=O)NC(=O)N2C)o1	-1	10	16	2	0	x	x
CC(C)C(=O)N1CCCC1(C)C(=O)NCc1ccccn1 (configuration not stated)	-1	x	5	x	-7	x	x
COc1ccc(S(=O)(=O)N(C)C[C@H]2Oc3ccc(NC(=O)C4CC4)cc3C(=O)N([C@H](C)CO)C[C@@H]2C)cc1	0	-1	14	-1	-2	x	x
CC(C)(C)Nc1nc2nonc2nc1NC(C)(C)C	36*	0	1	3	2	0	20*
Cc1cccc(NC(=O)c2cnc3ccccn3c2=O)c1	26*	-3	-15	6	-1	-1	-1
CC(C)(C)c1nn(-c2ccccc2)c2nc(Cl)c(C=O)cc12	-1	1	1	1	2	x	x
O=C(Cn1ccc(C(F)(F)F)n1)NNC(=O)c1cccnc1	4	-6	0	1	-1	x	x
COc1ccc(NC(=O)C2CC(=O)N(c3ccccc3C)C2)c(OC)c1 (configuration not stated)	15*	7	6	0	-9	-1	-3
CN1CCN(C(=O)C2=C[C@@H](c3coc4ccccc4c3=O)C[C@@H](OCCCCO)O2)CC1	4	-5	13	8	-6	x	x
